From PubChem BioAssay
Imprint erasure: induces erasure of genomic imprints in mouse ES cells; mouse ES Peg3-LacZ reporter, beta-gal luminescence, 40 h; Potency, µM (top dose mostly 60.7 µM), for inactives: at the top dose activity change, positive = activation, usual class: activators; 110,000 compounds, 0.02% hits
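Imprint erasure is scored as LacZ activity from the silenced maternal Peg3 allele in feeder-free female ES cells cultured 40 h with LIF. Luminescence is normalized to in-plate negative controls and fitted to the Hill equation.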
p53ts 32C tox: cytotoxicity in p53ts cells at permissive temperature; H1299-p53A138V at 32C, ATP luminescence viability, 24 h; Potency, µM (doses to about 46.1 µM), without a hit: at the highest dose activity change, negative = cytotoxicity, hits mostly cytotoxic; 130,000 compounds, 0.93% hits; AID 924;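 further: 0% = DMSO and -100% = full killing by reference compound; nearly all actives have a fitted effect of over 55% in size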
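Viability by ATPlite luminescence after 24 h compound treatment (up to 46 uM) at the permissive 32C. Cells are H1299 carrying p53 A138V. Scale runs from DMSO basal to 100 uM tamoxifen as full kill; AC50 from Hill fits.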
IkB sig inh: inhibitors of IkB signaling in ABC-DLBCL cells. ABC-DLBCL IkBa-CBG/CBR dual luciferase ratio, 4 h; response scale: scaled: untreated 0%, proteasome inhibitor 100%. Potency, µM (highest dose often 57.1 µM), inactives show at the top dose IkBa stabilization activation. 110,000 compounds, 0.04% hits; active means well fitted curve in the direction sought with a large enough effect in the signal ratio, not every such curve was filed as active; inconclusive means small, poorly fitted or top-dose-only effect, or a change in a side signal; the % refers to the signal ratio;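 further: the direction sought is a rising ratio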
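Curves were fitted separately to fusion (green), unfused (red) and ratio luminescence, then classed by r2, magnitude and activity. Cells: OCI-Ly3, 4 h compound plus doxycycline at 37C; 10 uM MG-132 defined full response.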
p53ts 39C tox: cytotoxicity in p53ts cells at nonpermissive temperature. H1299-p53A138V viability at 39C, ATP luminescence, 24 h. AID 902. 130,000 compounds, 1.5% hits. Potency, µM (series often up to 46.1 µM), inactives show at the top dose activity change, negative = cell killing, usual class: cytotoxic; further: on the % scale 0 is the no-effect control and ±100 the full control effect; nearly all actives have a fitted effect of over 55% in size
Starred values were filed as active, the others as inactive; [ ] = remark or other dose. Rows were chosen to be rich in hits. Some 1.7% of all compounds tested hit in one or more screens of this group. Unless noted, the call rests on the fitted dose curve; in most records, active means well fitted curve in the direction sought with a large enough effect; inconclusive means small, poorly fitted or top-dose-only effect, or another doubt; inactive means no such curve, though single readings can be large; an effect the other way counts as inactive or inconclusive. Potency means the concentration at half of the fitted maximal effect.

CCc1c(C)sc2c1CCN(Cc1ccccc1)C2c1ccccc1 (centres undefined) was read as Imprint erasure -11.9%[10.9 µM], p53ts 32C tox 26.1%, IkB sig inh inconclusive and p53ts 39C tox -1.1%.
CCCCCCn1c(CN2CCN(CCO)CC2)nc2c1c(=O)n(C)c(=O)n2C was read as Imprint erasure -82.3%, p53ts 32C tox 2.51µM*, IkB sig inh -0.1% and p53ts 39C tox 3.16µM*.
Screening CCOc1ccc(CNC(=O)c2ccccc2NC(=O)c2nsc3ccccc23)cc1 returned Imprint erasure inconclusive, p53ts 32C tox inconclusive, IkB sig inh 2.4% and p53ts 39C tox 10µM*.
Screening Cc1cccc(-c2nc(CCNC(=O)Cc3ccccc3)cs2)c1 returned Imprint erasure 1.6%[10.9 µM], p53ts 32C tox -0.4%, IkB sig inh -3.3% and p53ts 39C tox inconclusive.
`N#Cc1nc(-c2ccc(COc3ccc(Cl)cc3)o2)oc1N1CCC(C(N)=O)CC1` gave Imprint erasure -12.5%[10.9 µM], p53ts 32C tox 12.7%, IkB sig inh 3.7% and p53ts 39C tox 10.0%.
Screening COc1ccc(/C=C\c2onc(C)c2S(=O)(=O)N2CCC(C(=O)Nc3cccc(Cl)c3)CC2)cc1 returned Imprint erasure -12.9%[10.9 µM], p53ts 32C tox 4.9%, IkB sig inh -1.0% and p53ts 39C tox 7.8%.
For Cc1ccc(-c2nc3cc(N)ccc3o2)cc1 the results were Imprint erasure -79.5%, p53ts 32C tox 3.98µM*, IkB sig inh 5.7% and p53ts 39C tox 3.98µM*.
O=C(CSc1nnc2[nH]c(=O)cc(-c3ccccc3)n12)Nc1ccccc1C(F)(F)F was read as Imprint erasure -9.0%[10.9 µM], p53ts 32C tox inconclusive, IkB sig inh 1.5% and p53ts 39C tox inconclusive.
c1ccc(-c2cn3c4c(sc3n2)CCCC4)cc1 was read as Imprint erasure -87.9%, p53ts 32C tox 1µM*, IkB sig inh inconclusive and p53ts 39C tox 0.631µM*.
Screening CCn1cnc2cc(NCc3nc4ccccc4n3C)ccc21 returned Imprint erasure -92.2%, p53ts 32C tox 15.8µM*, IkB sig inh -0.1% and p53ts 39C tox inconclusive.
`Cc1ccc(C(=O)Nc2ccc(C(=O)OCc3cc(=O)n4ccsc4n3)cc2)cc1` gave Imprint erasure -14.5%[10.9 µM], p53ts 32C tox 15.1%, IkB sig inh -2.8% and p53ts 39C tox -12.6%.
N#Cc1cc2c(nc1SCc1nc3ccccc3[nH]1)CCC2 was read as Imprint erasure -67.7%, p53ts 32C tox 3.98µM*, IkB sig inh inconclusive and p53ts 39C tox 5.01µM*.
For CCOc1ccc(CNC(=O)c2ccc(NC(=O)c3nsc4ccccc34)cc2)cc1 the results were Imprint erasure -10.2%[10.9 µM], p53ts 32C tox -25.5%, IkB sig inh inconclusive and p53ts 39C tox -28.5%.
COc1ccc(Cl)cc1NC(=O)CSc1nnc2[nH]c(=O)cc(-c3ccccc3)n12 was read as Imprint erasure -4.1%[10.9 µM], p53ts 32C tox inconclusive, IkB sig inh inconclusive and p53ts 39C tox 3.16µM*.
CC1CN(C(=O)Nc2ccc(C(=O)NCc3cccc(F)c3)cc2)c2ccccc2S1 (centres undefined) was read as Imprint erasure -8.6%[10.9 µM], p53ts 32C tox 7.4%, IkB sig inh inconclusive and p53ts 39C tox -8.0%.
For Cc1cc(=Nc2ccc3c(c2)c(N)cc(C)[n+]3C)nc(N)n1C the results were Imprint erasure -6.3%[10.9 µM], p53ts 32C tox 2.9%[9.22 µM], IkB sig inh 1.5%[11.4 µM] and p53ts 39C tox 5.8%[9.22 µM].
For CCCCN(CCCNC(=O)c1cc(Nc2ccc(OC)c(OC)c2)nc2ccccc12)Cc1ccccc1 the results were Imprint erasure -15.1%[10.9 µM], p53ts 32C tox -3.4%, IkB sig inh inconclusive and p53ts 39C tox 12.6µM*.
`O=C(Nc1nc2ccccc2[nH]1)c1ccc(F)cc1` gave Imprint erasure -90.4%, p53ts 32C tox 3.16µM*, IkB sig inh inconclusive and p53ts 39C tox 2µM*.
`COc1cc(/C=C/C(=O)N2C(=O)c3cccc(N)c3C2=O)cc(OC)c1OC` gave p53ts 39C tox -17.8%.
CN(Cc1ccco1)c1cc(-c2cccc(NS(C)(=O)=O)c2)ncn1 was read as Imprint erasure -13.3%, p53ts 32C tox -5.2%, IkB sig inh -2.3%[11.4 µM] and p53ts 39C tox inconclusive.
